Z-score data for 68 sequences are collected here from PubChem BioAssay AID1508600 (Functional Genomics Laboratory (NCATS/FGL), 2020).

Out of some 53,000 sequences screened, about 3,700 (7%) were called active. Only a selection was taken, and actives are over-represented in it overall. A number with no mark means an inactive call.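 Rule for the calls: active = gene knockdowns whose robust z-score for IL-1 alpha signal is at least 2 or at most -2, so actives lie on both sides; inactive = the rest.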

A short description of this assay: Components of the Cytosolic LPS Sensing Pathway: Gene Identification via Genome-wide siRNA Screen.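 Note: robust z of the log signal after scaling to non-targeting control siRNA wells of the plate.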 Conditions: RAW264.7 macrophages, IL-1a HTRF, actives lie on both sides, screened at 100 nM (by protocol), cells primed 5 h with Pam3CSK4 first. The procedure, abridged:
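RAW264.7; siRNA 100 nM final, RNAiMAX, 48h 37 degrees C; Pam3CSK4 5 h; LipidA + TransIT-TKO 24 h; IL-1a HTRF; CellTiter-Glo viability; robust z vs negative-control median.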
(In general: TR-FRET usually uses a lanthanide donor and a delayed reading to cut background.)
Regarding GGUUCUACCUCAAGAUGUUTT against Srd5a2, the z-score was 0.0188.

For the sequence “GGACAAAACCUCAGUUGAUTT against Bves”, the z-score is 1.05.

As for CCACUUCCUUACGAUUGAUTT against Aadacl4fm1, the z-score was -2.09 (active).

As to GGGUAAUAGACCAUUUCUUTT against Olfr124, the z-score is 0.255.

As to GGACAUUUUCUUUGGAAAATT against Ccnl1, the z-score was 0.194.

Take GGAGUUCAGGAAAAUUCUUTT against Fsd1l: the z-score is 0.0551.

Consider CCAAGUACCCUGAGAGUUUTT against Pnpla6, for which the z-score was 1.46.

In the case of GGAAAAGGUUAAGAAAGCATT against Krr1, the z-score is -2.53 (active).

Regarding GCAAUAGGCAAUCUGGGAUTT against Olfr52, the z-score was 0.504.

CCCACAGUAAAUUCAACGGTT against Gm5069: the z-score is 0.00754.

For the sequence GCAAAAGUAGAAGAACAACTT against Ccnt1, the z-score is -0.172.

As for GGCACAACAUCAUCUGUCUTT against Psmd9, the z-score is -2.05 (active).

For the sequence GGAUUGGCAACCUCCAUUUTT against Kdm5a, the z-score is -0.312.

With CCAAGAGAUGCUAGCUAAUTT against Platr28, the z-score is -0.495.

Turning to CCACUAUGCUUCUUGGAAUTT against Serpini2, the z-score was -0.73.

In the case of GGAGCUCAUGGAAAUCUGUTT against Pfpl, the z-score was 0.446.

For the sequence GGACAUUGACACUACUCCATT against Cyp2c55, the z-score was -0.519.

On to GCAGGGAGGCAUCUUCUUUTT against Olfr3, for which the z-score was -0.22.

Consider GGAGAAAGUGUCCUCUGUGTT against Olfr924, for which the z-score was -2.41 (active).

Take GGAACUGGAAAUCUCAGAGTT against Pcdh12: the z-score is 0.447.

As for GCAAUUUUAGUUGGUGGAATT against Ddx24, the z-score was -0.112.

As for GGAAUACUCCAGUAUCUCCTT against 9130401M01Rik, the z-score was -0.753.

For GGCAGGUUUGGUAACCAGATT against Fut1, the z-score was 0.559.

With CGAGCAUUCACCGUACGUATT against Id4, the z-score was 0.0542.

On to GGAGGAGAGGAGAAUAGCATT against Atp5k, for which the z-score was -0.586.

Turning to GCAACAUUAGGAUUUAUAGTT against Gask1b, the z-score is 0.0376.

As to GUUUCAGUGCAGCCAUUACTT against Olfr518, the z-score was -0.747.

GGCCAAAGUCCACACAAGUTT against Naaa: the z-score is 2.12 (active).

In the case of GGGAGUUUGAUUCUGACUCTT against Ank3, the z-score is -0.264.

For the sequence GACCAGUGACAAGACCAUCTT against Unc45b, the z-score was 0.352.

CGUCAUAAAGAAUAGUUCCTT against Ncoa4: the z-score was 0.965.

For GCCAAUCUCUGCUAGAUACTT against Slc46a1, the z-score was 0.447.

With GCAACGCAACAGCAUUCCUTT against Psmg1, the z-score was 1.34.

“CCGUCUUCACCUGAUACAGTT against Ube2d2b”: the z-score was 0.501.

Regarding GGAUGUGCACGAAGGACAGTT against Cdh2, the z-score was 2.09 (active).

On to GGUCUAAGUCUGAAUGGCCTT against Agrp, for which the z-score was 0.539.

With GGCUGUUCUCUAGAUGAAUTT against 1810065E05Rik, the z-score is -1.54.

Regarding CGACUAGAGUUGUGUGAUATT against Uqcrh, the z-score was 0.834.

Take GCGAUAUGAAUAUCAUCUUTT against Fbxo22: the z-score was -0.0727.

On to CCGAGGUUGUGAAACGAUGTT against Trp63, for which the z-score is -1.47.

GCUUUCAUAGAAUCUUGGCTT against Rnf24: the z-score was 0.709.

With GGCGGAAAAAAAAGUAAUATT against Crebzf, the z-score was 0.926.

For GCAGCAGUAAUGAUGGAUCTT against Ncoa3, the z-score is 2.47 (active).

On to GCAAUGUUCUCCGUAAACATT against Acss2, for which the z-score is 1.15.

As for GCUCCUCAUGAUAUUGGCCTT against Nagk, the z-score is 0.239.

In the case of GGGCUGUGAUCAAACAUGGTT against Ano9, the z-score is -1.38.

GGAAAUCACUGGUUUUCAATT against Asah2: the z-score is 2.88 (active).

As to GGUUGACUAUACUGAAAAGTT against Prrc2a, the z-score was -0.606.

With GCAUGGGCAUAACCGAAAGTT against Rex2, the z-score was -0.332.

Take GGAGGAAAUAUGUUAACUATT against Atp6ap2: the z-score is 1.22.

As for GGAAUCUUUAGACCAUCUCTT against Myh1, the z-score was 5.3 (active).

For CGUAAGAUCAACGAGAGAUTT against Ncaph2, the z-score is -0.756.

As to CCGUGCCAAACUUCUUACUTT against 2610528J11Rik, the z-score was -0.1.

As for GGGCUUAAGGAAUAAACCATT against Phtf2, the z-score was -0.317.

Regarding GCUCCAGAUGUUCAGAGCUTT against Fbxo9, the z-score is -2.43 (active).

Take GGCUGUGUGAGUCUGCUCATT against Ankrd55: the z-score was -0.0408.

GGAGAAGAUGUCAUCCAGATT against Zfp467: the z-score is -0.37.

Regarding GGAGGAAGAGAUUUUAAACTT against Rps8, the z-score was 0.158.

Take UGGGCCUUGUAGGCUUCAUTT against Rell2: the z-score was 2.3 (active).

As to GCAAUAAUCGUUCUCAAAATT against Prkab1, the z-score is 1.5.

Turning to GGGAUUUCUGGAGAAAAUGTT against Csta2, the z-score was -0.872.

Regarding GGUGCCGAACGUGUAAUUATT against Rarb, the z-score was 0.936.

As for GGAAGCUUCAAGCCAUGGUTT against Creb3, the z-score was -0.919.

Consider “GGCAACACUGUGGCUAAGUTT against Ankrd13d”, for which the z-score was 2.74 (active).

Regarding GGGCUUACCGUAUAACUUUTT against Nptn, the z-score is 1.4.

On to GGAUCACAGUCUCUUCGGUTT against Fgf20, for which the z-score was 0.473.

Consider GCCAACAAAGUGAUCGAAGTT against Fkbp10, for which the z-score is 0.175.

Take GCCAUACACAGUGGCAUAATT against Zfp811: the z-score is 0.395.
